hDAT+cocaine: changed hDAT dopamine uptake under cocaine IC80, either direction, primary screen, cocaine antagonist project, cell-based, LLC-PK1 hDAT, [14C]-dopamine uptake, MLSMR; AID 449768, 2010; B-score at 10 µM; LLC-PK1 hDAT cells, [14C]-dopamine uptake with cocaine IC80; actives deviate in either direction; Sodium-dependent dopamine transporter (Homo sapiens), Q01959; 1.3% of 110,000 active;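 active = Z score or B-score, a plate-position-corrected score, falls beyond the plate's 99.7% confidence bounds, in either direction; inactive = both scores lie inside the 99.7% bounds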;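 also: scored against the spread of the other compound wells on the same plate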
PostGolgi ctrl: growth inhibition of yeast control strain, primary screen, counter-screen for post-Golgi transport modulator project. efflux-deficient yeast background strain, growth absorbance A615, 16 h. inhibition, % at 10 µM. 5% of 98,000 active
PostGolgi yeast: phenotypic screen on post-Golgi transport, primary screen; post-Golgi transport phenotypic cell assay; 0.9% of 98,000 active; AID 739, 2007; inhibition, % at 10 µM;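 also: yeast cells grown in 1536-well plates; yeast grown about 18 h at 30C before absorbance read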
Cav3 T inh: Cav3.2 calcium influx blockers – cell-based, Fluo-4 calcium fluorescence, FDSS, MLSMR library, primary screen; Voltage-dependent T-type calcium channel subunit alpha-1H (Homo sapiens), O95180; Cav3.2-expressing cells; stronger effect = lower value; B-score at 10 µM; 4% of 100,000 active;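 active = single-dose well whose peak fluorescence ratio is a statistical outlier from its plate by either plate-standardised score or position-corrected B-score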
PLAP activator: PLAP enzyme activators, biochemical, luminescence, HTS | Alkaline phosphatase, placental type (Homo sapiens), P05187 | purified PLAP enzyme, luminescent substrate read-out; stronger effect = higher value | activation fold at 20 µM | 1.2% of 96,000 active; in the data active = activation fold above about 2
* = called active by the depositor; nt = not tested or not shown. Shown are actives, neighbours in structure and some others; about 9.6% of the full set was active somewhere. Rule as the data show it, unless noted: active = inhibition above about 30%; inactive = the rest.

SMILES	hDAT+cocaine	PostGolgi ctrl	PostGolgi yeast	Cav3 T inh	PLAP activator
COc1ccc(OC)c(NC(=O)CSc2nnc(CCCO)n2-c2ccccc2)c1	2.91*	-9.4	-5.2	0.63	1.1
Cc1cccn2c(/C=N/OCc3cccc(F)c3)c(-c3ccc(Cl)cc3)nc12	0.135	6.5	-8.7	nt	1.1
CC(C)(C)OC(=O)NCCCC[C@H](NC(=O)c1nc[nH]c1C(=O)NC(c1ccccc1)c1ccccc1)C(=O)OC(C)(C)C	-0.212	nt	nt	-1.37	nt
CC(C)N=C(Nc1ccccc1)c1cccnc1	-1.84	7.0	-1.6	0.302	0.9
CC(C)(C)c1nnc2sc(SCCN3C(=O)c4ccccc4C3=O)nn2c1=O	-0.263	-4.9	-16.3	-0.336	1
COCCn1c(SCc2csc(-c3ccccc3)n2)nc2ccccc21	1.34	30.1*	-1.1	-3.3	nt
Cc1onc(COc2ccccc2O)c1Br	-0.405	1.5	3.3	-0.00638	0.8
Cc1ccc(S(=O)(=O)NCC(=O)OCN2C(=O)c3ccccc3C2=O)cc1	-0.396	1.1	8.9	nt	0.8
COc1ccccc1NC(=O)c1[nH]c(C)c(C(C)=O)c1C	-1.41	21.4	-14.5	0.483	0.8
CCS(=O)(=O)N1CCN(C2CCC(C)CC2)CC1 (stereo not given)	-0.621	1.6	7.0	0.746	1.2
Cc1c(C(=O)NCCN2CCOCC2)oc2ccc(S(=O)(=O)N3CCCCCC3)cc12	2.04*	15.7	0.9	1.2	1.6
COc1ccc(OC)c(NC2c3ccccc3C(=O)N2c2cccnc2)c1 (stereo not given)	0.808	3.0	-2.2	0.0192	1.5
COCCn1c(SCC(=O)N2CCCc3ccccc32)nc2ccccc2c1=O	-0.0435	-1.6	3.0	-2.61	1.5
O=S(=O)(c1ccc(Cl)cc1)N1CCCC1c1nc(-c2cccc(Cl)c2)no1 (stereo not given)	-1.42	33.3*	0.8	-3.14	0.9
Cc1cccc2c1NC(=O)/C2=C\C(=O)c1cccs1	1.57	52.3*	3.7	0.494	0.9
COC(=O)c1c(NC(=O)c2nn(C)cc2Cl)sc2c1CCCC2	0.26	33.2*	-2.3	-1.67	nt
O=C(CN1CCN(c2ccc(F)cc2)CC1)c1ccc2c(c1)OCO2	nt	4.2	6.1	nt	0.9
Cc1cc(C)nc(N/N=C/C(Cl)=C/c2ccccc2)n1	-0.0217	-1.2	30.8*	0.438	0.7
Nc1nc(-c2ccccc2)cc(-c2ccccc2O)n1	-0.796	35.2*	53.8*	0.394	1.2
CC(C)c1ccc(NC(=O)C(c2ccc3c(c2)OCO3)N2CCN(C(=O)c3ccco3)CC2)cc1 (stereo not given)	0.684	-1.8	-5.2	-5.21*	1.8
Clc1ccccc1OCc1nnc(-c2ccccc2Br)o1	1.34	14.3	7.6	-0.0979	1.1
Cc1ccccc1-c1nc(CN2CCC(C(=O)NCCCN3CC(C)CC(C)C3)CC2)c(C)o1 (stereo not given)	-0.565	-1.1	-3.1	0.0408	2*
Cn1c(COc2ccc(Cl)cc2)nnc1SCc1ncc(-c2ccccc2)o1	0.405	46.7*	20.8	-9.89*	1.6
Cc1ccc2nc3c(cc(C#N)c(=N)n3CC3CCCO3)c(=O)n2c1 (stereo not given)	nt	nt	nt	nt	0.9
CCCn1c(=O)c2ccccc2n2c(SCc3c(C(=O)OCC)oc4ccccc34)nnc12	2.09	50.9*	22.0	-3.27	1.2
SMILES	hDAT+cocaine	PostGolgi ctrl	PostGolgi yeast	Cav3 T inh	PLAP activator
CCOC(=O)CC(=O)CSc1ccc2nnc(-c3ccccc3)n2n1	0.879	5.6	5.9	0.981	1.4
N#Cc1cc([N+](=O)[O-])ccc1Oc1cccc(/C=N/NC(=O)c2cccc(Cl)c2)c1	0.18	-1.9	-8.8	-2.48	1
O=[N+]([O-])c1cc(C(F)(F)F)ccc1NCCNC(=S)Nc1ccc(Cl)cc1	-0.139	91.2*	82.1*	0.0445	0.7
CCC(C)NC(=O)CN(c1ccc2c(c1)OCO2)S(=O)(=O)c1c(C)n[nH]c1C (stereo not given)	-0.745	-4.8	4.2	0.437	2.2*
CCN(CCCNC(=O)CCCn1c(=O)[nH]c2ccccc2c1=O)c1cccc(C)c1	0.228	-3.4	-4.7	-5.5*	1.1
Clc1ccc(Br)cc1-c1nc(-c2ccncc2)no1	-0.373	2.8	4.9	-0.292	0.9
CCOc1ccc2c3c(c(=O)oc2c1OCC)CCCC3	0.119	14.9	-6.2	-0.234	1
CCOC(=O)N1CCC(Nc2ccc3nnc(-c4ccccc4)n3n2)CC1	2.17	9.9	-14.7	2.69*	1.6
CC(C)N(C(=O)CSc1nnc(-c2cc3ccccc3cc2O)n1Cc1ccco1)C(C)C	0.169	14.2	-3.2	-6.63*	1.5
CCCOC(=O)C1C2C=C[C@]3(CN(CCc4ccccc4)C(=O)[C@H]13)O2 (stereo not given in full)	0.745	9.8	19.2	-0.135	1.7
COC(=O)C1=C(N)c2ccccc2C1(C#N)c1ccccc1 (stereo not given)	0.0212	6.2	-7.8	-9.02*	1

Bioassay records: PubChem BioAssay, several laboratories
